Records with an inconclusive call do not appear. The source made the active and inactive calls. The call rests on the fitted dose curve; in most records, active means well fitted inhibition curve with a large enough effect; inconclusive means small, poorly fitted or top-dose-only effect; inactive means no such curve, though single readings can be large or run the other way. Residues, ends and D or L forms follow the SMILES beside them. *: point of attachment. Cbz = O=C(OCc1ccccc1)*
On the % scale 0 is the no-effect control and ±100 the full control effect; potency means the concentration at half of the fitted maximal effect.

This test can be described thus: qHTS for Inhibitors of ATXN expression: Validation (AID 588378). Further: nearly all actives have a fitted effect of over 75% in size. The following applies: cell-based ATXN2 expression reporter assay, luminescence; series mostly up to 57.1 µM; activity change, negative = inhibition: at the top concentration. The method in brief:
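Compounds were pinned onto attached HEK293 cells carrying an ATXN2-firefly luciferase construct and incubated 24 hrs at 37 degrees C. Each well then received a fluorescent viability reagent followed by luciferase substrate for end-point luminescence.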
For `COc1ccc(C(=O)NCc2cccnc2)cc1C(=O)NCc1cccnc1`, the “activity change, negative = inhibition” value was -2.26% (inactive).

Turning to `O=c1cc(O)cc(/C=C/c2ccc(O)c(O)c2)o1`, the “activity change, negative = inhibition” value is -12.4% (inactive).

Turning to `COc1cc(CC(=O)O)ccc1O`, the “activity change, negative = inhibition” value was -0.723% (inactive).

For the compound `Cc1ccc([N+](=O)[O-])cc1S(=O)(=O)N(C)C`, the “activity change, negative = inhibition” value is -7.65% (inactive).

In the case of `Nc1ncnc2c1nc(Sc1ccc(Cl)cc1)n2[C@H]1OC2COP(=O)(O)O[C@@H]2C1O` (some centres not stated), the “activity change, negative = inhibition” value was -11.7% (inactive).

Consider `COc1cc(/C=C(\C#N)C(=O)c2ccc(O)c(O)c2)cc(I)c1O`, for which the “activity change, negative = inhibition” value was -3.65% (inactive).

As to `Nc1nc2c(cnn2CCc2ccccc2)c2nc(-c3ccco3)nn12`, the “activity change, negative = inhibition” value is 19.2% (inactive).

`S=C(S)N1CCCC1`: the “activity change, negative = inhibition” value is -3.19% (inactive).

`CC(C)NC[C@H](O)COc1ccc(CC(N)=O)cc1`: the “activity change, negative = inhibition” value was -9.42% (inactive).

Regarding `CC(/C=C/c1cccc(Oc2ccc(F)cc2)c1)N(O)C(N)=O` (configuration not stated), the “activity change, negative = inhibition” value was -11.5% (inactive).

For `O=C(OCCN1CCOCC1)C1(c2ccccc2)CCCCC1`, the “activity change, negative = inhibition” value is -6.77% (inactive).

Take `Cc1nc2n(c(=O)c1CCN1CCC(c3noc4cc(F)ccc34)CC1)CCCC2O` (configuration not stated): the “activity change, negative = inhibition” value is -16% (inactive).

In the case of `Cc1nc2c(OCc3ccccc3)cccn2c1CC#N`, the “activity change, negative = inhibition” value was 16.1% (inactive).

As for `COc1ccc2c(c1)CCC1C2CC[C@@]2(C)C1CC[C@@H]2NCCCCCCN1C(=O)C=CC1=O` (some centres not stated), the “activity change, negative = inhibition” value was -3.83% (inactive).

Consider `Nc1nc2[nH]c(=O)cnc2c(=O)[nH]1`, for which the “activity change, negative = inhibition” value was -8.33% (inactive).

Consider `NC1(C(=O)O)CCc2cc(C(=O)O)ccc21` (configuration not stated), for which the “activity change, negative = inhibition” value is -8.38% (inactive).

Regarding `CC(N)=O`, the “activity change, negative = inhibition” value was 2.62% (inactive).

For the compound `CC(C)[C@H](NC(=O)OCc1ccccc1)C(=O)N[C@H](C=O)Cc1ccccc1` (Cbz-Val-Phe-aldehyde), the “activity change, negative = inhibition” value is -24.4% (inactive).

With `O=c1oc(Cl)c(Cl)c2ccccc12`, the “activity change, negative = inhibition” value was -1.88% (inactive).

For `Nc1ccc2c3c(cccc13)C(=O)NC2=O`, the “activity change, negative = inhibition” value was -8.4% (inactive).

As to `CN(CC[C@@H](Oc1ccc(C(F)(F)F)cc1)c1ccccc1)CC(=O)O`, the “activity change, negative = inhibition” value is -8.87% (inactive).

In the case of `COc1cc(C(O)C(=O)O)ccc1O` (configuration not stated), the “activity change, negative = inhibition” value was -6.28% (inactive).

As for `CCCCCCCC/C=C\CCCCCCCC(=O)NCCc1ccc(O)c(O)c1`, the Potency was 20 µM (active).

As for `COc1ccccc1N1CCN(CCCCNC(=O)c2ccc3ccccc3c2)CC1`, the “activity change, negative = inhibition” value was -4.4% (inactive).

For the compound `CCCCCCC(=O)OC1CC(C)(C)NC(C)(C)C1`, the “activity change, negative = inhibition” value was -2.33% (inactive).

In the case of `NCC(O)(CS(=O)(=O)O)c1ccc(Cl)cc1` (configuration not stated), the “activity change, negative = inhibition” value was 0.431% (inactive).

Consider `COc1cc(CNC(=O)CCCCCCC(C)C)ccc1O`, for which the “activity change, negative = inhibition” value was -22.6% (inactive).

As for `CSC(=N)N`, the “activity change, negative = inhibition” value is -8.71% (inactive).

Consider `O=C(O)/C=C/c1cnc[nH]1`, for which the “activity change, negative = inhibition” value is -1.85% (inactive).

As to `N=C(N)SCCc1cnc[nH]1`, the “activity change, negative = inhibition” value is 16% (inactive).

Turning to `CC1=C(/C=C/C(C)=C/C=C/C(C)=C\C(=O)O)C(C)(C)CCC1`, the “activity change, negative = inhibition” value is -0.906% (inactive).

Regarding `NC1CONC1=O` (configuration not stated), the “activity change, negative = inhibition” value was 22.5% (inactive).

For the origin of these results see PubChem BioAssay (NCATS).
